Experimental data as given in PubChem BioAssay (NCI).
Compounds without any hit were thinned out: in the full panel of roughly 79,000, 15% have a hit. Rule as the data show it: active = growth inhibition above about 70%; inactive = the rest.

How the values were obtained:
[1] = NCI Yeast Anticancer Drug Screen. Data for the rad50 strain (AID 155);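 also: 0% = growth of vehicle-only cultures of the same strain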; conditions: S. cerevisiae rad50 strain growth inhibition, stronger effect = higher value; at 50.0 µM unless noted
In short: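 Cells are treated with compound, grown, and their growth is then scored against vehicle-only cultures of the same repair-deficient yeast strain.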

[2] = NCI Yeast Anticancer Drug Screen. Data for the mec2-1 strain (AID 157); conditions: S. cerevisiae mec2-1 strain, stronger effect = higher value; at 50.0 µM unless noted
In short: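 Cells of the genetically defined mec2-1 yeast strain are incubated with test compound. Inhibition of growth is calculated against vehicle-treated controls.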

[3] = NCI Yeast Anticancer Drug Screen. Data for the sgs1 mgt1 strain (AID 161);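 also: 0% = growth of cultures given vehicle only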; conditions: S. cerevisiae sgs1 mgt1 strain, stronger effect = higher value; at 50.0 µM unless noted
In short: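 Mutant yeast exposed to compound; growth scored against vehicle-only wells.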

[4] = NCI Yeast Anticancer Drug Screen. Data for the cln2 rad14 strain (AID 165);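 also: 0% = growth equal to vehicle treated cultures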; conditions: S. cerevisiae cln2 rad14 strain, stronger effect = higher value; at 50.0 µM unless noted
In short: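 The screen exposed genetically defined yeast (cln2 rad14) to test compounds and scored growth inhibition relative to vehicle-treated controls.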

[5] = NCI Yeast Anticancer Drug Screen. Data for the bub3 strain (AID 167); conditions: S. cerevisiae bub3 mutant strain, stronger effect = higher value; at 50.0 µM unless noted
In short: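 Part of a panel of yeast mutants defective in DNA damage repair or cell cycle regulation. Each strain is grown with compound, and inhibition is calculated relative to solvent-treated cultures.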

[6] = NCI Yeast Anticancer Drug Screen. Data for the mlh1 rad18 strain (AID 175); conditions: S. cerevisiae mlh1 rad18 strain growth inhibition, stronger effect = higher value; at 50.0 µM unless noted
In short: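 Compound-treated yeast growth, normalised to vehicle controls. Strain bears defined DNA repair mutations.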

Measured: growth inhibition

C=CC[N+]1(CCOC(=O)C(c2ccccc2)C2C=CCC2)CCCC1 (stereo not given)
inactive: [1] -17.1% | [2] 1.35% | [3] -6.9% | [4] -13.8% | [5] -13.9% | [6] -22.4%

COC(=O)N/N=C(/CCCC(=O)Nc1cccc([N+](=O)[O-])c1)C(C#N)c1ccc(CC#N)cc1 (stereo not given)
inactive: [1] -3.55% | [2] -0.1% | [3] -13.6% | [4] 1.8% | [5] 6.65% | [6] -3.3%

CC(O)CCC(=O)c1nc2ccccc2s1 (stereo not given)
inactive: [1] -14.4% | [2] 19.2% | [3] 5.95% | [4] -6.3% | [5] 4.95% | [6] 3.5%

O=C(N[C@@H](CSSC[C@H](NC(=O)OCc1ccccc1)C(=O)O)C(=O)O)OCc1ccccc1
inactive: [1] 15.6% | [2] 0.85% | [3] 9.2% | [4] -3.65% | [5] 2.7% | [6] 2.55%

CC(C)=CC(=O)CC1(C)CCC(c2ccoc2)O1 (stereo not given)
inactive: [1] -18.8% | [2] -32.9% | [3] -11.6% | [4] 14% | [5] 6.35% | [6] -16%

CC1C(=O)C(c2cccs2)(C2CCCCC2)CC[N+]1(C)C (stereo not given)
inactive: [1] 0% | [2] 4.5% | [3] -6.05% | [4] -19.1% | [5] 1.25% | [6] 17.4%

COC(=O)C(=O)C1CCc2ccc3ccccc3c2C1=O (stereo not given)
inactive: [1] -5.8% | [2] 2.3% | [3] 24.2% | [4] -4.65% | [5] 2.3% | [6] 38.5%

COCN(CCc1ccccc1)CCN(C)C
inactive: [1] 1.4% | [2] 5.1% | [3] 35% | [4] 7.2% | [5] 2.05% | [6] 16.5%

COc1ccc(/C=C/C(=O)c2sc(Nc3ccc([N+](=O)[O-])cc3)nc2C)cc1
inactive: [1] 39.2% | [2] 7.45% | [3] 5.35% | [4] 36.8% | [5] 27.5% | [6] 46.4%

CCO/C=C(\C)CC1([N+](=O)[O-])C(=O)c2ccccc2C1=O
inactive: [1] 7.95% | [2] -4.75% | [3] 16.1% | [4] -3.75% | [5] 11.5% | [6] 15.8%

Cc1ccc(C)c(NC(=O)Nc2ccccc2)c1
inactive: [1] 3.3% | [2] 4.25% | [3] -7.2% | [4] -25.1% | [5] 0.35% | [6] 1%

COc1ccc(COC(=O)Nc2ccccc2F)c(OC)c1OC
inactive: [1] 3.15% | [2] -9.55% | [3] 30.7% | [4] -3.55% | [5] 26.6% | [6] 16.7%

Cc1ccnc(NC(=O)CCc2ccccc2)c1
inactive: [1] -11.8% | [2] -16.8% | [3] -10.3% | [4] -31.7% | [5] -13.2% | [6] -5.85%

Cc1ccc(OS(=O)(=O)c2cccc(S(=O)(=O)Oc3ccc(C)cc3)c2)cc1
inactive: [1] 19.9% | [2] 3.35% | [3] 8.9% | [4] 7.7% | [5] 9.45% | [6] 6.15%

S=C(c1ccco1)N1CCOCC1
inactive: [1] 14.8% | [2] 12% | [3] 25.1% | [4] 12.7% | [5] 16.2% | [6] 10.8%

COC1=C2CC(C)CC(OC)C(O)C(C)/C=C(\C)C(OC(N)=O)C(OC)/C=C\C=C(/C)C(=O)NC(=C(/C=N/N(C)C)C1=O)C2=O (stereo not given)
inactive: [1] -11.3% | [2] -63.5% | [3] -35% | [4] 3.5% | [5] -16.9% | [6] -25.8%

NC1CCCC2CCC(N)C12 (stereo not given)
inactive: [1] 17.9% | [2] 15.6% | [3] 20.8% | [4] 24.6% | [5] 10.7% | [6] 20.2%

COC(=O)[C@@H]1Cc2cc(O)c(O)cc2C2(CCN(C)CC2)O1
inactive: [1] -21.5% | [2] -22.8% | [3] -17.6% | [4] -12.2% | [5] -10.7% | [6] -29.1%

CC(=O)c1cc([N+](=O)[O-])ccc1OCC(=O)O
inactive: [1] 5.95% | [2] 4.85% | [3] 3.75% | [4] 1.85% | [5] 9.85% | [6] 9.6%

O=c1c2cccnc2nc2ccc3c[nH][nH]c3c12
inactive: [1] -23.8% | [2] -24.6% | [3] -0.55% | [4] -14.6% | [5] -18.3% | [6] 8.65%
